The results in this text go back to PubChem BioAssay AID2284159 (EPA ToxCast).

The source made the active and inactive calls. Rule for the calls: active = hit-call score of the fitted dose curve at least 0.9, where 1 is the maximum; inactive = score below 0.9.

In this experiment the target is human Dopamine Receptor D2L, DRD2 (gene 1813) (UniProt P14416). Nature of the experiment: ERF_FR_GPCR_hDRD2: Eurofins (ERF) G Protein-Coupled Receptor (GPCR) Radioligand Binding LeadHunter Assay for human Dopamine Receptor D2L Antagonism. Here is the method: ERF_FR_GPCR_hDRD2 is a biochemical, single-readout assay that uses extracted gene-proteins in a cell-free assay. Measurements were taken 1 hour after chemical dosing in a 96-well plate. See D2L Human Dopamine GPCR Binding (Antagonist Radioligand) Assay, Cerep.ERF_FR_GPCR_hDRD2 is an assay component calculated from the ERF_FR_GPCR_hDRD2 assay. It is designed to measure radioligand binding using a type of binding reporter as detected by scintillation counting with radiometry technology.Data from the assay component ERF_FR_GPCR_hDRD2 was analyzed at the assay endpoint, ERF_FR_GPCR_hDRD2, in the positive analysis fitting direction relative to DMSO as the negative control and baseline of activity. Using a type of binding reporter, loss-of-signal activity can be used to understand changes in binding as they relate to gene DRD2. To generalize the intended target to other relatable targets, this assay endpoint is annotated to the gpcr intended target family, where the subfamily is dopamine.
human Dopamine Receptor D2L, DRD2 (gene 1813), sequence (P14416 whole entry, looked up): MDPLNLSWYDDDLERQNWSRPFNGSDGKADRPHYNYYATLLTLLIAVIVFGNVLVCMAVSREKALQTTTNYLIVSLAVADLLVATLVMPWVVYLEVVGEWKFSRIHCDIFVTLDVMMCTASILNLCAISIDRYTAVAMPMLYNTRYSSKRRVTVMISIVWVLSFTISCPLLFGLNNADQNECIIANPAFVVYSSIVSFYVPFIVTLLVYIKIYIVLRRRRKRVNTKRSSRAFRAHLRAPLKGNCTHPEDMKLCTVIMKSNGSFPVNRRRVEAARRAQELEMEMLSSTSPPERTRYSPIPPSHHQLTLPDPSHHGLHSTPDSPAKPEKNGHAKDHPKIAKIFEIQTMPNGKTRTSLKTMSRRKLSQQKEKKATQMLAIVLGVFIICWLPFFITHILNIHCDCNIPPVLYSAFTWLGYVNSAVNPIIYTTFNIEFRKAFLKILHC
Human cells are incubated for 60 minutes at room temprature with [3H]methyl-spiperone ligand (0.3 nM) and Butaclamol as control inhibitor.Test Sample Requirements: Minimum for 1) Screen: 60 ul of 10 mM stock -OR- 1 mg (pre-weighed) for 10 uM final testing. 2) Dose Response: 90 ul of 10 mM stock -OR- 1 mg (pre-weighed) for a top concentration at 10 uM.
On to `O=C(/C=C/c1ccc(O)cc1)CC(=O)/C=C/c1ccc(O)cc1`, for which the AC50 (commonly the concentration giving half of the maximal activity seen) is 1550 nM (active).
